# Hits are enriched below; roughly 21% of the tested compounds scored in any of these assays.
# Cycloheximide cs: counter-screen hit for Shiga toxin inhibitors, cycloheximide. max response, %. 12% of 300,000 active. AID 2314. cell reporter, cycloheximide protein synthesis inhibition counterscreen; in the data active means max response mostly above about 13%, no sharp cut-off; inactive means mostly below about 14%; further: read at 38.3 µM for the half of the compounds with a filed dose; 0% is about no effect
# Pf growth 48h: P. falciparum growth inhibition at 48 hours (one generation); P. falciparum luciferase growth in erythrocytes, 48 h; Potency, µM (top dose mostly 28.7 µM), for the others: top-dose activity change, negative = inhibition, actives largely listed as inhibitors; 5.9% of 310,000 active; further: potency means the concentration at half of the fitted maximal effect; on the % scale 0 is the no-effect control and ±100 the full control effect
#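 Erythrocytes infected with P. falciparum carrying an integrated firefly luciferase reporter (2% hematocrit, 0.1% parasitemia final) were exposed to compounds in RPMI 1640 with 0.5% Albumax at 37 C, 5% CO2. Growth inhibition was scored as reduced luminescence.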
# Shiga toxin inh: Shiga toxin inhibition | Vero cells, Shiga toxin protein synthesis inhibition reporter | inhibition, % at 38.7 µM | 9.2% of 290,000 active; in the data active means inhibition mostly above about 28%, no sharp cut-off; inactive means mostly below about 43%; further: 0% is about no effect
# NS1 inh: blocks influenza NS1 protein function; Potency, µM (highest dose often 46.1 µM), for inactives: at the highest dose activity, positive = more growth; 0.4% of 270,000 active; calls by dose curve; further: potency means the concentration at half of the fitted maximal effect; actives are rising curves; nearly all actives have a fitted effect of over 50% in size
#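 A cell-based growth assay was used: compounds that relieve NS1-induced slow growth of budding yeast raise OD600. Assay medium was yeast nitrogen base with ammonium sulphate and -URA supplement, pH 6.0, with 2% galactose.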
# Pf growth 96h: inhibits malaria parasite growth, 96 h; 6.9% of 320,000 active; P. falciparum luciferase reporter growth, 96 h; Potency, µM (top dose mostly 28.7 µM), for inactives: at the top dose activity change, negative = inhibition, usual class: inhibitors; further: potency means the concentration at half of the fitted maximal effect; on the % scale 0 is the no-effect control and ±100 the full control effect
#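 Plates of compound plus infected erythrocytes (2% hematocrit, 0.05% parasitemia final) incubate 96 hours, 37 C, 5% CO2. Detection reagent added; reduced luminescence from the parasites' luciferase reporter flags inhibition.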
# Giardia FBPA inh: inhibitors of Giardia lamblia fructose-1,6-bisphosphate aldolase; A8B2U2; purified Giardia FBPA; Potency, µM (highest dose often 59.6 µM), inactives show at the top dose activity, negative = inhibition, usual class: inhibitors; 0.71% of 290,000 active; AID 2451; further: potency means the concentration at half of the fitted maximal effect; on the % scale 0 is the no-effect control and ±100 the full control effect; nearly all actives have a fitted effect of over 55% in size
# Target sequence (A8B2U2 whole entry, looked up): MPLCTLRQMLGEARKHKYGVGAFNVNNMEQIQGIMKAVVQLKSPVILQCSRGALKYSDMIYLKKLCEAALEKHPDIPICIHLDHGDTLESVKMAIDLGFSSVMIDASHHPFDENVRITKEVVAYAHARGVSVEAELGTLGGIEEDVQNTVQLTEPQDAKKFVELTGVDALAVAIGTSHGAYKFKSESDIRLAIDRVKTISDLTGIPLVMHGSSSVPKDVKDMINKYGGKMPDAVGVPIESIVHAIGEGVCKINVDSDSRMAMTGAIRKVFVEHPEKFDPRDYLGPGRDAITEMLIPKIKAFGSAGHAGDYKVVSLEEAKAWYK
#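 40 nM FBPA preincubated 10 min at RT with compound (up to 57.5 uM final), then substrate plus GAPDH/TPI/NAD/arsenate coupling and diaphorase/resazurin added. Fluorescence read after 20 min at RT, 525/598 nm.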
# * marks the source's active call; other numbers are inactive results; ? = inconclusive; · = no result shown; + = active, no number; [ ] = dose if it differs, or a comment. Unless noted, the call rests on the fitted dose curve; in most records, active means well fitted curve in the direction sought with a large enough effect; inconclusive means small, poorly fitted or top-dose-only effect, or another doubt; inactive means no such curve, though single readings can be large; an effect the other way counts as inactive or inconclusive.
SMILES,Cycloheximide cs,Pf growth 48h,Shiga toxin inh,NS1 inh,Pf growth 96h,Giardia FBPA inh
O=C(NCCSc1ccccn1)c1ccc(Cl)cc1,11.6,186.8%,63.0*,·,36.8%,-4.4%
NCCc1c[nH]c2ccc(OC(=O)C(=O)O)cc12,·,·,·,-3.5%,·,·
N/C(=N\OC(=O)c1cccc(Br)c1)c1ccccc1,26.6*,61.7%,59.4*,-4.1%,41.3%,0.5%
CCN(CC)S(=O)(=O)c1cccc(NC(=O)C2CC(=O)N(c3ccc4c(c3)OCCO4)C2)c1 (configuration not stated),·,?,·,·,-22.2%,·
Cn1cccc1/C=C1\Cc2ccccc2C1=O,41.5*,474.9%,+,·,-3.4%,-4.8%
O=C(CCc1ccc(S(=O)(=O)NCCc2ccccc2)cc1)Nc1ccc2c(c1)OCO2,1.4,?,12.9,7.2%,·,-10.7%
CCOC(=O)Cc1cnc(NC(=O)CSc2nc(C)cc(C)n2)s1,2.3,1.0%,-7.9,·,10.4µM*,5.1%
O=S(=O)(c1ccc(F)cc1)N1CCN(CC2CC3C=CC2C3)CC1 (configuration not stated),-3.3,?,-3.9,-2.1%,?,?
Cc1cccc(-n2cnc3c(sc4nc(N5CCOCC5)c5c(c43)CCCC5)c2=O)c1,-1.7,2.08µM*,-7.5,7.4%,?,0.4%
COc1cccc(CC(=O)N(CCC2=CCCCC2)c2c(N)n(Cc3ccccc3)c(=O)[nH]c2=O)c1,·,?,·,·,-17.8%,·
Cc1c(C(=O)Nc2ccccc2F)sc2ncn(CC(=O)N3CCCCC3)c(=O)c12,21.7,-3.3%,30.6,6.2%,?,-1.0%
CCOC(=O)Cn1nnc(-c2ccc([N+](=O)[O-])cc2)n1,10.7*,21.6%,14.0,-0.8%,-16.3%,-2.5%
CCOC(=O)c1ccc(NS(=O)(=O)c2ccc3oc(=O)[nH]c3c2)cc1,-0.5,-20.0%,-15.3,21.4%,-10.3%,-17.0%
Cn1nnnc1P(=O)(c1ccccc1)c1ccccc1,1.7,-13.0%,-12.3,5.2%,10.4µM*,2.8%
COCCC(=O)N1CCC(Oc2ccc(C(=O)NCc3nccn3C)cc2)CC1,11.0,2.0%,-9.6,-1.1%,?,-26.9%
COc1ccc(Nc2ncc3c(n2)CC(c2ccc(OC)cc2)CC3=O)cc1 (configuration not stated),-2.4,?,3.5,15.8%,9.28µM*,-2.7%
CCn1c2ccc(C)cc2c2n[nH]c(=S)nc21,-2.5,?,·,9.9%,118.1%,24.1%
CCOC(=O)C(CC)(CCC(=O)O)c1csc(N)n1 (configuration not stated),-7.1,·,-2.5,-12.1%,·,1.0%
CCn1c(SCc2ccc(C(=O)OC)o2)nc2sc3c(c2c1=O)CCCC3,-0.8,-15.5%,-22.0,10.4%,1.04µM*,-1.5%
COc1ccccc1NC(=O)CSc1nc2[nH]ncc2c(=O)[nH]1,·,3.7%,·,·,15.6%,·
CCN1C(=C2C(=O)c3ccccc3C2=O)C=Cc2ccccc21,24.6*,·,38.9*,-5.5%,9.2%,-16.8%
c1ccc(CCc2nc(-c3ccccc3)no2)cc1,34.5*,117.9%,128.6*,-12.2%,97.3%,·
CCC(O)c1cc2c(cc1NC(=O)c1cccs1)OCCO2 (configuration not stated),1.7,-11.0%,-7.9,-12.5%,22.4%,-3.9%
COc1ccccc1NC(=O)C1CCCN(S(=O)(=O)c2ccc3c(c2)CC(C)N3C(C)=O)C1 (configuration not stated),-9.2,?,-11.1,14.9%,0.3%,·
COc1ccccc1C(=O)NC(CCSC)C(=O)N1CCC(Cc2ccccc2)CC1 (configuration not stated),·,14.7µM*,·,·,?,·
SMILES,Cycloheximide cs,Pf growth 48h,Shiga toxin inh,NS1 inh,Pf growth 96h,Giardia FBPA inh
Cc1ccccc1Cn1cc(NC(=O)c2cc(-c3ccco3)on2)cn1,19.5,18.2%,61.1*,·,-13.3%,18.4%
O=[N+]([O-])c1ccc2nnn(O)c2c1,-4.9,-1.8%,-2.3,9.3%,?,-0.5%
Nn1c(SCC(=O)NNC(=O)c2ccccc2)nnc1-c1ccccc1F,·,?,·,·,20.0%,·
CC(=O)Nc1ccc(NC(=O)C2CCCCC2C(=O)O)cc1 (configuration not stated),8.1,11.5%,14.2,3.2%,5.1%,-1.6%
N/C(=N\OC(=O)CC1CCCCC1)c1ccncc1,16.6*,16.8%,58.3*,1.5%,?,-0.8%
Cc1ccc(OC(C)C(=O)Nc2ccccc2C(=O)N2CCN(C)CC2)cc1 (configuration not stated),-3.0,-1.8%,-18.6,1.3%,?,-1.5%
CC(=O)OC[C@H]1O[C@@H](O/N=C(\C)CCN2CCc3nc(-c4ccccc4)c(-c4ccccc4)cc3C2)[C@H](OC(C)=O)[C@@H](OC(C)=O)[C@H]1OC(C)=O,·,·,·,·,·,0.0%[12.9 µM]
O=c1c2ccccc2nc(/C=C/c2ccc([N+](=O)[O-])o2)n1CCCO,17.7*,?,26.7,-116.7%,2.62µM*,-11.0%
CC(NC(=O)c1ccccc1)(C(=O)O)C(=O)O,·,·,·,1.8%,·,·
COc1ccc(NC(=O)c2cccc(S(=O)(=O)N3CCCC3)c2)cc1OC,·,-26.7%,·,·,?,·
Cc1cccc(C(=O)Nc2cc(OCc3cccc(F)c3)c(Cl)cc2Cl)c1,15.8*,14.0%,32.5,2.2%,-0.8%,-0.5%
Cc1c(NC(=O)CSc2nnc3c4ccccc4n(CCc4ccccc4)c3n2)c(=O)n(-c2ccccc2)n1C,-0.8,-8.2%,-25.8,19.7%,50.7%,-0.2%
c1ccc(-c2csc(-c3ccncc3)n2)cc1,30.7*,?,55.0*,-10.6%,?,4.4%
COc1ccccc1OCCNC(=O)c1cccc(S(=O)(=O)N2CCN(Cc3ccccc3)CC2)c1,·,?,·,·,-26.4%,·
COc1ccc(CC(=O)N2CCc3ccccc3C2)cc1,22.1*,11.7%,23.8*,-8.3%,8.28µM*,2.7%
COC(=O)c1ccc(C2C(C#N)=C(N)Oc3cc(O)ccc32)cc1 (configuration not stated),7.4,-6.0%,2.3,-6.5%,40.3%,6.3%
O=C(N/N=C/c1ccncc1)c1ccc(NS(=O)(=O)c2cccs2)cc1,8.8,7.1%,25.2,·,32.2%[5.75 µM],9.4%
Cc1c(C(=O)Nc2nonc2-c2ccc(F)cc2)oc2ccc(F)cc12,14.8,?,2.9,-13.2%,-29.5%,-12.7%

# Screening data as filed in PubChem BioAssay.
